Source: PubChem BioAssay AID1159580 (chemical genetic matrix, 2015)
In all, about 5,500 compounds went through this assay and about 2,000 (36%) were called active. Another 18% or so got no clear call; they are omitted. Rule as the data show it: active = normalized growth mostly below about 0.91 (no sharp cut-off); inconclusive = no clear call, values can overlap the other calls; inactive = mostly above about 0.92. This is one part of the list.

Test: chemical genetic growth profiling, strain panel (AID 1159580);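 also: tested at 20 µM; growth read once vehicle control cultures reached saturation at 30 °C; 1 = growth at the plate median or of vehicle wells; lower values mean less growth of the strain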
Details: growth OD

Measured: normalized growth

C=CCCCCCCCCCCCC(O)CC(O)COC(C)=O (stereo not drawn) (tested in a mixture with another compound)
active: S. cerevisiae deletion strains, locus YJL164C, strain tpk1, active compounds read low 0.832 | S. cerevisiae deletion strains, locus YJL166W, strain qcr8, active compounds read low 0.836 | S. cerevisiae deletion strains, locus YKL009W, strain mrt4, active compounds read low 0.864 | S. cerevisiae deletion strains, locus YKR001C, strain vps1, active compounds read low 0.817 | S. cerevisiae deletion strains, locus YLR027C, strain aat2, active compounds read low 0.921 | S. cerevisiae deletion strains, locus YLR221C, strain rsa3, active compounds read low 0.806 | S. cerevisiae deletion strains, locus YLR258W, strain gsy2, active compounds read low 0.906 | S. cerevisiae deletion strains, locus YLR262C, strain YPT6 (second series), active compounds read low 0.823 | S. cerevisiae deletion strains, locus YLR320W, strain mms22, active compounds read low 0.823 | S. cerevisiae deletion strains, locus YLR371W, strain rom2, active compounds read low 0.874 | S. cerevisiae deletion strains, locus YLR418C, strain cdc73, active compounds read low 0.684 | S. cerevisiae deletion strains, locus YML032C, strain rad52, active compounds read low 0.88 | S. cerevisiae deletion strains, locus YML120C, strain ndi1, active compounds read low 0.899 | S. cerevisiae deletion strains, locus YMR205C, strain PFK2, active compounds read low 0.826 | S. cerevisiae deletion strains, locus YNL071W, strain lat1, active compounds read low 0.762 | S. cerevisiae deletion strains, locus YNL233W, strain BNI4, active compounds read low 0.845 | S. cerevisiae deletion strains, locus YNL298W, strain CLA4, active compounds read low 0.824 | S. cerevisiae deletion strains, locus YNL307C, strain MCK1, active compounds read low 0.56 | S. cerevisiae deletion strains, locus YNR052C, strain pop2, active compounds read low 0.898 | S. cerevisiae deletion strains, locus YOL147C, strain pex11, active compounds read low 0.917 | S. cerevisiae deletion strains, locus YOR061W, strain CKA2, active compounds read low 0.672 | S. cerevisiae deletion strains, locus YOR083W, strain WHI5, active compounds read low 0.873 | S. cerevisiae deletion strains, locus YOR184W, strain ser1, active compounds read low 0.446 | S. cerevisiae deletion strains, locus YOR270C, strain vph1, active compounds read low 0.699 | S. cerevisiae deletion strains, locus YPL051W, strain arl3, active compounds read low 0.88 | S. cerevisiae deletion strains, locus YPL078C, strain atp4, active compounds read low 0.882 | S. cerevisiae deletion strains, locus YPR163C, strain tif3, active compounds read low 0.898 | S. cerevisiae deletion strains, locus YPR167C, strain met16, active compounds read low 0.905 | S. cerevisiae deletion strains, strain wtn01, active compounds read low 0.866 | S. cerevisiae strains, strain wild type, active compounds read low 0.796
inactive: S. cerevisiae deletion strains, locus YJL168C, strain set2, active compounds read low 0.992 | S. cerevisiae deletion strains, locus YJL187C, strain SWE1 (second series), active compounds read low 0.967 | S. cerevisiae deletion strains, locus YJL187C, strain SWE1, active compounds read low 0.961 | S. cerevisiae deletion strains, locus YKL068W, active compounds read low 1.01 | S. cerevisiae deletion strains, locus YKL085W, strain MDH1 (second series), active compounds read low 0.943 | S. cerevisiae deletion strains, locus YKL085W, strain MDH1, active compounds read low 0.943 | S. cerevisiae deletion strains, locus YKL160W, strain elf1, active compounds read low 0.923 | S. cerevisiae deletion strains, locus YKR026C, strain gcn3, active compounds read low 0.974 | S. cerevisiae deletion strains, locus YKR091W, strain srl3, active compounds read low 0.975 | S. cerevisiae deletion strains, locus YLL001W, strain dnm1, active compounds read low 0.908 | S. cerevisiae deletion strains, locus YLL026W, active compounds read low 0.968 | S. cerevisiae deletion strains, locus YLL041C, strain sdh2, active compounds read low 0.973 | S. cerevisiae deletion strains, locus YLR039C, strain RIC1, active compounds read low 1.13 | S. cerevisiae deletion strains, locus YLR058C, strain SHM2, active compounds read low 0.947 | S. cerevisiae deletion strains, locus YLR102C, strain apc9, active compounds read low 0.978 | S. cerevisiae deletion strains, locus YLR268W, strain sec22, active compounds read low 0.975 | S. cerevisiae deletion strains, locus YLR342W, strain FKS1 (second series), active compounds read low 0.824 | S. cerevisiae deletion strains, locus YLR342W, strain FKS1, active compounds read low 0.932 | S. cerevisiae deletion strains, locus YLR357W, strain rsc2, active compounds read low 1.02 | S. cerevisiae deletion strains, locus YLR370C, strain arc18, active compounds read low 0.975 | S. cerevisiae deletion strains, locus YLR384C, strain iki3, active compounds read low 0.97 | S. cerevisiae deletion strains, locus YML016C, strain PPZ1, active compounds read low 1.01 | S. cerevisiae deletion strains, locus YML124C, strain tub3, active compounds read low 0.997 | S. cerevisiae deletion strains, locus YMR058W, strain fet3, active compounds read low 0.953 | S. cerevisiae deletion strains, locus YMR078C, strain ctf18, active compounds read low 0.981 | S. cerevisiae deletion strains, locus YMR125W, strain sto1, active compounds read low 0.942 | S. cerevisiae deletion strains, locus YMR129W, active compounds read low 0.978 | S. cerevisiae deletion strains, locus YMR223W, strain ubp8, active compounds read low 0.928 | S. cerevisiae deletion strains, locus YMR231W, strain pep5, active compounds read low 0.966 | S. cerevisiae deletion strains, locus YMR307W, strain GAS1, active compounds read low 0.869 | S. cerevisiae deletion strains, locus YNL067W, strain RPL9B, active compounds read low 0.995 | S. cerevisiae deletion strains, locus YNL209W, strain ssb2, active compounds read low 0.965 | S. cerevisiae deletion strains, locus YNL248C, strain rpa49, active compounds read low 0.99 | S. cerevisiae deletion strains, locus YNL250W, strain rad50, active compounds read low 1.01 | S. cerevisiae deletion strains, locus YNL271C, strain bni1, active compounds read low 0.947 | S. cerevisiae deletion strains, locus YNL322C, strain KRE1 (second series), active compounds read low 0.973 | S. cerevisiae deletion strains, locus YNR049C, strain mso1, active compounds read low 0.969 | S. cerevisiae deletion strains, locus YOL012C, strain htz1 1.44 | S. cerevisiae deletion strains, locus YOR001W, strain rrp6, active compounds read low 0.943 | S. cerevisiae deletion strains, locus YOR069W, strain VPS5, active compounds read low 0.989 | S. cerevisiae deletion strains, locus YOR070C, strain gyp1, active compounds read low 0.935 | S. cerevisiae deletion strains, locus YOR080W, strain dia2, active compounds read low 0.978 | S. cerevisiae deletion strains, locus YOR106W, strain vam3, active compounds read low 0.875 | S. cerevisiae deletion strains, locus YOR136W, strain idh2, active compounds read low 0.973 | S. cerevisiae deletion strains, locus YOR144C, strain elg1, active compounds read low 0.944 | S. cerevisiae deletion strains, locus YOR265W, strain rbl2, active compounds read low 0.937 | S. cerevisiae deletion strains, locus YOR290C, strain snf2, active compounds read low 0.917 | S. cerevisiae deletion strains, locus YOR316C, strain cot1, active compounds read low 0.984 | S. cerevisiae deletion strains, locus YPL106C, strain sse1, active compounds read low 1.06 | S. cerevisiae deletion strains, locus YPL240C, strain hsp82, active compounds read low 0.958 | S. cerevisiae deletion strains, locus YPL241C, strain CIN2, active compounds read low 1 | S. cerevisiae deletion strains, locus YPR119W, strain clb2, active compounds read low 0.982 | S. cerevisiae deletion strains, locus YPR141C, strain kar3, active compounds read low 1.01
